Test results from PubChem BioAssay AID2588 (National Center for Advancing Translational Sciences (NCATS), 2010).
Results filed as inconclusive are left out. Active and inactive are the calls of the source. The call rests on the fitted dose curve; in most records, active means well fitted inhibition curve with a large enough effect; inconclusive means small, poorly fitted or top-dose-only effect, or effect the other way; inactive means flat fitted curve, though single readings scatter.

Target: Lysosomal acid glucosylceramidase (Homo sapiens) (UniProt P04062)
Test: qHTS Assay for Inhibitors and Activators of N370S glucocerebrosidase as a Potential Chaperone Treatment of Gaucher Disease: Activity in Non-Mutant Spleen Homogenate Using a Red Fluorescent Substrate
Settings: red fluorogenic substrate GCase activity; series mostly up to 50.2 µM
Source text: NIH Chemical Genomics Center [NCGC]
NIH Molecular Libraries Probe Production Centers Network [MLPCN]
Assay Submitter (PI): Wei Zheng
Glucocerebrosidase (GC) catalyzes the hydrolysis of beta-glucocerebroside to glucose and ceramide in lysosomes. Mutations in the glucocerebrosidase gene result in Gaucher disease, an autosomal recessive lysosomal storage disorder. Many of the mutations encountered in patients with Gaucher disease are missense alterations that may cause misfolding, decreased stability and/or mistrafficking of this lysosomal protein. […] These inhibitors include iminosugar analogs and three non-iminosugar inhibitors identified from a previous HTS of 62,000 compounds with the wild type recombinant enzyme. However, the enhancement of enzyme activity by the chaperone action of an enzyme inhibitor must be balanced against the direct inhibition of the enzyme. An enzyme activator could also function as a chaperone by binding to the enzyme and helping to correct its misfolding and mistrafficking. While activators for GC have not yet been identified, they may have better therapeutic potential than inhibitors. Therefore the discovery and development of chemical activators may provide a new strategy for the chaperone therapy.
We have optimized a new assay using N370S mutant GC derived from the spleen of a Gaucher patient. […] In addition, the MLPCN compound library has expanded, which increases the chance of finding new and better probes.
This confirmation assay tests for compound activity in spleen homogenate containing wildtype enzyme using an alternate resorufin-based substrate.
NCGC Assay Protocol Summary:
This is a fluorogenic enzyme assay with resorufin-beta-D-glucopyranoside as the substrate and wildtype glucocerebrosidase from human spleen homogenate as the enzyme preparation. Upon the hydrolysis of this fluorogenic substrate, the resulting product, […] which can be detected by a standard fluorescence plate reader. Data were normalized to the controls for basal activity (without enzyme) and 100% activity (with enzyme). The AC50 values were determined from concentration-response data modeled with the standard Hill equation.
Assay buffer: 50 mM citric acid (titrated with potassium phosphate to pH 5.0), 100 mM potassium chloride, 10 mM sodium chloride, 1 mM magnesium chloride, 0.01% Tween-20.
1536-well assay protocol:
(1) Add 2 ul/well of spleen homogenate (27 ug final)
(2) Add 23 nL compounds in DMSO solution. The final titration was 0.5 nM to 58 uM.
(3) Add 2 ul of substrate (1 mM final)
(4) Incubate at 37C for 40 min.
(5) Add 2 ul stop solution (1M NaOH and 1M Glycine mixture, pH 10)
(6) Detect the assay plate in a ViewLux plate reader (PerkinElmer) with Ex=365 nm and Em=440nm.
Keywords: Glucocerebrosidase, beta-glucosidase, Gaucher Disease, pharmacological chaperone, chaperone therapy, high throughput screening, glucocerebrosidase inhibitor, MLSMR, MLSCN, NIH Roadmap, qHTS and NCGC

Chain of Lysosomal acid glucosylceramidase (Homo sapiens) (P04062 whole entry, looked up): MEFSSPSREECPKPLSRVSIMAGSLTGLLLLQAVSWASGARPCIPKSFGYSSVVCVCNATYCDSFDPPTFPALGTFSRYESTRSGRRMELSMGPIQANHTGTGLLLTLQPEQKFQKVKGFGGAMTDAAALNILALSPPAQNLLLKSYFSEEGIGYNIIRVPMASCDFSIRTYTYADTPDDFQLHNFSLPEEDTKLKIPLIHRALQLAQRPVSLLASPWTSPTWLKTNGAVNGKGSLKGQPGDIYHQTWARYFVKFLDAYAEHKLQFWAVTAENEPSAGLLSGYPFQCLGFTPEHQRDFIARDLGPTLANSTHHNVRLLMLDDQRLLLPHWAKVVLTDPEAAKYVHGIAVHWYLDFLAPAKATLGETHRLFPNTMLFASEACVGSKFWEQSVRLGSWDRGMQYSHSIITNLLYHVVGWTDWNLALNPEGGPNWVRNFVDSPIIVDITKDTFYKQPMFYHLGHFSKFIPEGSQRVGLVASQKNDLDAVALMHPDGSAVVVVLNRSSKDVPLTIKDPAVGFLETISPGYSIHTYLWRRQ

**Q.** How did the Potency turn out when `COc1cc(OC)c2c(N)c(C#N)c(C(F)(F)C(F)(F)F)nc2c1` was run?
**A.** inactive

**Q.** For `COc1ccc(Nc2nc(-c3cccs3)nc3ccccc23)cc1`, which Potency is on record?
**A.** 1410 nM (active)

**Q.** How did the Potency turn out when `O=[N+]([O-])c1ccccc1S(=O)(=O)N1CCN(c2nc(-c3cccs3)nc3ccccc23)CC1` was run?
**A.** 562 nM (active)

**Q.** For `Clc1ccccc1-c1nccc(NCc2ccccc2)n1`, which Potency is on record?
**A.** 3980 nM (active)

**Q.** Which Potency does the source give for `O=S(=O)(c1ccccc1Br)N1CCN(c2nc(-c3cccs3)nc3ccccc23)CC1` here?
**A.** 562 nM (active)

**Q.** `Cc1ccc(S(=O)(=O)N2CCN(c3nc(-c4ccc(F)cc4)nc4cc(Cl)ccc34)CC2)cc1` was tested. Which Potency did it give?
**A.** inactive

**Q.** Which Potency does the source give for `Cc1cc(N2CCN(c3ncccn3)CC2)nc2ccc(NC(=O)C3CCC(C)CC3)cc12` (stereo not given) here?
**A.** 11200 nM (active)

**Q.** Which Potency does the source give for `S=C(NCCCc1cnc[nH]1)NCCCN(Cc1ccc(Cl)c(Cl)c1)c1ccc(Br)cn1` here?
**A.** 1000 nM (active)

**Q.** For `CCCC1CCC(C(=O)Nc2ccc3nc(N4CCOCC4)cc(C)c3c2)CC1` (stereo not given), which Potency is on record?
**A.** 447 nM (active)

**Q.** How did the Potency turn out when `O=C(Nc1cnn(Cc2ccc(F)cc2)c1)c1cnn2c(C(F)F)cc(-c3ccccc3)nc12` was run?
**A.** inactive

**Q.** With `O=S(=O)(c1ccccc1)N1CCN(c2nc(-c3cccs3)nc3ccccc23)CC1` as the compound, how does the Potency read?
**A.** 316 nM (active)

**Q.** `Cc1cccc(Nc2nc(NCCO)nc(N3CCCC3)n2)c1` was tested. Which Potency did it give?
**A.** inactive

**Q.** `O=[N+]([O-])c1ccc(S(=O)(=O)N2CCN(c3nc(-c4cccs4)nc4ccccc34)CC2)cc1` was tested. Which Potency did it give?
**A.** 1120 nM (active)

**Q.** For `Cc1ccc(-c2nc(N3CCN(S(=O)(=O)c4ccc(F)cc4)CC3)c3ccc(Cl)cc3n2)cc1`, which Potency is on record?
**A.** inactive

**Q.** How did the Potency turn out when `O=S(=O)(c1cccc(C(F)(F)F)c1)N1CCN(c2nc(-c3cccs3)nc3cc(Cl)ccc23)CC1` was run?
**A.** inactive

**Q.** `CC(C)(C)C(=O)OCCNc1nc(-c2ccccc2)nc2ccccc12` was tested. Which Potency did it give?
**A.** 2240 nM (active)

**Q.** How did the Potency turn out when `Nc1nc(-c2ccccc2)c(N=Nc2ccc(Cl)cc2)s1` was run?
**A.** inactive

**Q.** `O=S(=O)(c1ccc(OC(F)(F)F)cc1)N1CCN(c2nc(-c3cccs3)nc3ccccc23)CC1` was tested. Which Potency did it give?
**A.** 3980 nM (active)

**Q.** With `O=C(COc1ccccc1[N+](=O)[O-])Nc1ccc(Br)cc1` as the compound, how does the Potency read?
**A.** inactive

**Q.** `CC1(C)CC(=O)C2=C(C1)c1c(ccc3ccccc13)NC2c1ccc(Br)o1` (stereo not given) was tested. Which Potency did it give?
**A.** inactive

**Q.** How did the Potency turn out when `CCCNC(=O)COC(=O)c1ccccc1OCC(=O)Nc1ccc(Br)cc1` was run?
**A.** inactive

**Q.** Which Potency does the source give for `O=S(=O)(c1ccc(Br)cc1)N1CCN(c2nc(-c3cccs3)nc3ccccc23)CC1` here?
**A.** 794 nM (active)

**Q.** `CCOc1ccccc1NC(=O)CN(c1ccc(C)cc1)S(=O)(=O)c1c(C)noc1C` was tested. Which Potency did it give?
**A.** inactive

**Q.** `Cc1ccc(S(=O)(=O)N2CCN(c3nc(-c4cccs4)nc4ccccc34)CC2)cc1` was tested. Which Potency did it give?
**A.** 316 nM (active)

**Q.** With `O=[N+]([O-])c1cccc(S(=O)(=O)N2CCN(c3nc(-c4cccs4)nc4ccccc34)CC2)c1` as the compound, how does the Potency read?
**A.** 1120 nM (active)

**Q.** How did the Potency turn out when `O=S(=O)(c1cccc(Br)c1)N1CCN(c2nc(-c3cccs3)nc3ccccc23)CC1` was run?
**A.** 1410 nM (active)

**Q.** Which Potency does the source give for `O=C(/C=C/c1ccc(O)cc1)c1ccc(O)cc1O` here?
**A.** 3980 nM (active)

**Q.** With `COc1ccc(S(=O)(=O)N2CCN(c3nc(-c4cccs4)nc4ccccc34)CC2)cc1` as the compound, how does the Potency read?
**A.** 355 nM (active)

**Q.** With `O=C(Nc1ccccc1)c1ccc(NS(=O)(=O)c2ccccc2)cc1` as the compound, how does the Potency read?
**A.** inactive

**Q.** For `Cc1cc(N2CCOCC2)nc2ccc(NC(=O)C3CCC(C)CC3)cc12` (stereo not given), which Potency is on record?
**A.** 2820 nM (active)

**Q.** `Cc1ccc(C)c(N2CCN(C(=O)CCC(=O)Nc3ccc4nc(N5CCOCC5)cc(C)c4c3)CC2)c1` was tested. Which Potency did it give?
**A.** 14100 nM (active)

**Q.** With `COc1ccc(S(=O)(=O)N2CCN(c3nc(-c4cccs4)nc4ccccc34)CC2)cc1OC` as the compound, how does the Potency read?
**A.** 224 nM (active)

**Q.** With `Cc1ccc(NC(=O)COc2ccccc2C(=O)Nc2ccccc2)cc1Cl` as the compound, how does the Potency read?
**A.** inactive

**Q.** Which Potency does the source give for `O=C(Nc1nccs1)c1ccc(NS(=O)(=O)c2ccc(Cl)cc2)cc1` here?
**A.** inactive

**Q.** With `O=S(=O)(c1ccc2c(c1)OCCO2)N1CCN(c2nc(-c3ccccc3)nc3ccccc23)CC1` as the compound, how does the Potency read?
**A.** 4470 nM (active)

**Q.** `NS(=O)(=O)c1ccc(S(=O)(=O)N2CCN(c3nc(-c4cccs4)nc4ccccc34)CC2)cc1` was tested. Which Potency did it give?
**A.** 2240 nM (active)

**Q.** How did the Potency turn out when `O=S(=O)(c1cccc(C(F)(F)F)c1)N1CCN(c2nc(-c3ccccc3)nc3ccccc23)CC1` was run?
**A.** 8910 nM (active)

**Q.** How did the Potency turn out when `Cc1cc(N2CCCCC2)nc2ccc(NC(=O)C3CCC(C)CC3)cc12` (stereo not given) was run?
**A.** 7940 nM (active)

**Q.** `CCc1cc(C(=O)N/N=C/c2c(C)[nH]c3ccccc23)cs1` was tested. Which Potency did it give?
**A.** inactive

**Q.** How did the Potency turn out when `COc1cc2c(cc1NC(=O)COC(=O)[C@@H](NC(=O)c1ccccc1)C(C)C)oc1ccccc12` was run?
**A.** inactive
